Assay outcomes: PubChem, National Center for Advancing Translational Sciences (NCATS)
D2 ag-1 – activates the human D2 dopamine receptor | actives 0.084% (n = 360,000) | activation, % (no concentration beside the values) | AID 624465 | P14416 | DiscoveRx PathHunter D2 beta-arrestin, luminescence, 90 min; 100% = 57 uM dopamine signal; in the data active means activation above about 40%; inconclusive means between about 15% and that limit
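Agonist mode: compounds alone added to overnight-plated D2 PathHunter cells for 90 min at 37 C, with 57 uM final dopamine (EC100) defining full response. Beta-arrestin recruitment detected by chemiluminescent reagent, read after 1 h at ambient temperature.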
D2 PAM-1 – D2 dopamine receptor (human) potentiation; AID 485347; actives 0.34% (n = 340,000); HEK293 T-REx D2, calcium flux, EC20 dopamine potentiation; P14416; potentiation, % at 10 µM;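 active means potentiation over 3 SD above the plate norm, cut at about 30% in these data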
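Using a no-wash calcium dye in inducible, force-coupled HEK293 Trex cells expressing D2, we tracked fluorescence each second for 180 s after compound, then for 180 s after EC20 dopamine to detect augmented signalling.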
D2 ag-2 – activates the human D2 dopamine receptor | actives 0.53% (n = 340,000) | HEK293 T-REx D2 cells, calcium flux agonist mode | activation, % at 2 µM;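 active means activation over 3 SD above normal in the single-dose calcium agonist read, cut at about 30% in these data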
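Tetracycline-induced HEK293 T-REx cells with force-coupled D2 receptor, plated overnight at 30 C, loaded with no-wash calcium dye. After a 10 s baseline, compound was pin-added and calcium flux read kinetically for 180 s; calcium rises flagged agonists.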
D2 PAM-2 – human D2 receptor positive allosteric modulation. P14416. DiscoveRx D2 beta-arrestin cells, luminescence, 90 min; 100% = 57 uM dopamine signal. potentiation, % (test concentration not listed). actives 0.23% (n = 360,000). AID 624464; in the data active means potentiation above about 50%; inconclusive means mostly about 30% to 49%
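PathHunter D2 cells, attached overnight at 37 deg C, received compound in DMSO plus dopamine at EC20 (50 nM final) for 90 min at 37 deg C. Beta-arrestin recruitment was read as luminescence after 1 h with detection reagent at ambient temperature.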
D2 antag – D2 dopamine receptor (human) antagonism; P14416; HEK293 TREx D2 cells, calcium flux, dopamine EC80; inhibition, % at 10 µM; actives 2% (n = 340,000); in the data active means inhibition above about 30%; inactive means below that, where a call was filed
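In this primary screen, negative modulation is detected by tracking calcium flux after an EC80 dopamine challenge in inducible HEK293 T-REx D2 cells preexposed to test compound for 180 s.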
D3 ag – activates human D3 dopamine receptor beta-arrestin recruitment; shares compounds with D2 ag-2; DiscoveRx D3 beta-arrestin cells, luminescence, 90 min; Potency, µM (doses to about 76.9 µM), usual class: activators; actives 4% (n = 2,300); AID 720506; further: nearly all actives have a fitted effect of over 70% in size
Target sequence (P35462 whole entry, looked up): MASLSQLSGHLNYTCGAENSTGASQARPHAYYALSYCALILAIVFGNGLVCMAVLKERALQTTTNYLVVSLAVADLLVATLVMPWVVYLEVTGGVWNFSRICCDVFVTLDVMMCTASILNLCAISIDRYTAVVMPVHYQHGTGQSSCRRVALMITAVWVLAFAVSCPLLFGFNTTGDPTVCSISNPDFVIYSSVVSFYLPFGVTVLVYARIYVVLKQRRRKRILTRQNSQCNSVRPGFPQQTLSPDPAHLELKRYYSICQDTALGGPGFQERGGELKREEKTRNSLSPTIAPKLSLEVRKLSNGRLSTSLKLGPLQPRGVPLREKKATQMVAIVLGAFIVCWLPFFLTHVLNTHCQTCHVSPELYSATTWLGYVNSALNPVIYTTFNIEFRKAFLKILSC
D2 ag-3 – D2 receptor agonism, beta-arrestin counterscreen; shares compounds with D2 ag-2; DiscoveRx PathHunter D2 beta-arrestin, luminescence, 90 min; response scale: percent relative to full dopamine signal; actives 5.9% (n = 2,300); Potency, µM (doses to about 76.9 µM), hits mostly activators; further: nearly all actives have a fitted effect of over 70% in size
Of the large screens only hits and unclear results are named; the others gave an inactive call (follow-up assays come after a bar, where shown); ! = repeats disagree. Most compounds without a hit are left out; they make up all but 2.4% or so of the library. Unless noted, the call rests on the fitted dose curve; in most records, active means well fitted activation curve with a large enough effect; inconclusive means small, poorly fitted or top-dose-only effect; inactive means flat fitted curve, though single readings scatter.

CC1(C)O[C@@H]2[C@H](O1)[C@@H](CO)O[C@H]2n1cnc2c(=O)[nH]cnc21	none | D3 ag inactive | D2 ag-3 inactive
COC(=O)C1CCN(Cc2cn(-c3ccccc3)nc2-c2ccc3c(c2)OCO3)CC1	D2 ag-2 41.4, D2 antag 81.9 | D3 ag inactive | D2 ag-3 inactive
FC(F)(F)c1cccc(Nc2c3c(nc4ccc(Cl)cc24)CCC3)c1	none (no result: D2 ag-1, D2 PAM-2, D2 antag)
CSCCC(NC(=O)c1ccccc1Cl)C(=O)Nc1ccncc1 (stereo unspecified)	none | D3 ag inactive | D2 ag-3 inconclusive
COc1ccc(NC(=O)CSC2=Nc3ccccc3C3=NC(CCC(=O)NCc4cccs4)C(=O)N23)cc1 (stereo unspecified)	none (no result: D2 ag-1, D2 PAM-2, D2 antag)
Cn1c(=O)oc2cc(S(=O)(=O)CCC(=O)NCc3ccc(Cl)cc3)ccc21	none (no result: D2 ag-1, D2 PAM-2, D2 antag)
Cn1c(=O)[nH]c(=O)c2c1nc(CN1CCN(c3ccc(F)cc3)CC1)n2CCCc1ccccc1	none
CCOC(=O)C1CCN(Cc2cnc(Oc3ccc(N)cc3)s2)CC1	D2 ag-1 inconclusive, D2 ag-2 76, D2 antag 67 | D3 ag inactive | D2 ag-3 inconclusive
CCOC(=O)c1c(-c2ccc(OC)cc2)oc2ccc(OCC(N)=O)cc12	D2 ag-1 inconclusive
Cc1ccc2c(c1)[nH]c1c(=O)n(Cc3ccco3)cnc12	D2 ag-2 33 | D3 ag inactive | D2 ag-3 inactive
C=C(C)C(=O)Nc1cccc(C2=NOC3(C2)C[C@@H](C(N)=O)N(C(=O)c2ccc(OC)cc2)C3)c1 (stereo partly specified)	none
CC(C(O)c1ccc(O)cc1)N1CCC(Cc2ccccc2)CC1 (stereo unspecified)	D2 ag-2 32.9!, D2 antag 77.2 | D3 ag inactive | D2 ag-3 inactive
CCCOc1ccc(NC(=O)CC2C(=O)N(CC)C(=S)N2CCCN2CCN(Cc3ccccc3)CC2)cc1 (stereo unspecified)	D2 ag-1 inconclusive, D2 antag 33 (no result: D2 PAM-1)
COc1ccc(C(=O)NCCSCc2ccc(C)cc2)cc1	none
Cc1ccccc1NC(=O)COc1coc(CN2CCN(c3ccccc3)CC2)cc1=O	D2 ag-1 inconclusive, D2 ag-2 54.6 | D3 ag inactive | D2 ag-3 inactive
COc1cccc(C(=O)/C=C/Nc2ccc(S(=O)(=O)Nc3cc(OC)nc(OC)n3)cc2)c1	none
COc1ccc(N(C(=O)c2ccc(Cl)cc2)S(=O)(=O)c2ccc(C)cc2)cc1	none (no result: D2 ag-1, D2 PAM-2, D2 antag)
COc1ccc(-n2ncc3c2ncn2nc(-c4ccc(Cl)cc4Cl)nc32)cc1	none (no result: D2 ag-1, D2 PAM-2, D2 antag)
COc1ccc(C(=O)C2CCN(C(=O)c3ccco3)CC2)cc1	none
CCOC(=O)c1c(S(=O)(=O)NCCc2cccs2)c(C)n(C)c1C	none
COCCN=c1scc(-c2cccs2)n1/N=C/c1ccc(O)c(O)c1O	D2 ag-1 94, D2 ag-2 78, D2 PAM-2 76, D2 antag 73 | D3 ag 25µM | D2 ag-3 7.1µM
CCOC(=O)C1=CCCN(S(=O)(=O)c2ccc(C)cc2)C1	none (no result: D2 PAM-1, D2 ag-2, D2 antag)
COc1cc(C(=O)OCc2ccc(C)cc2)cc(NC(=O)c2cccs2)c1OC	D2 antag 37.6 | D3 ag inactive | D2 ag-3 inactive
COc1cccc(OCC(O)CN2CCN(c3ccc(Cl)cc3)CC2)c1 (stereo unspecified)	none
COc1cccc(-c2noc(N)c2C#N)c1	D2 ag-1 inconclusive, D2 PAM-2 inconclusive
Cc1ccc(NC(=O)C2CCCN(c3ncccn3)C2)cc1F (stereo unspecified)	none
CC1CC(C)(C)NC(=S)N1CC(=O)N1CCN(Cc2ccccc2)CC1 (stereo unspecified)	none
Cc1nn(C(=O)c2ccccc2)c(C)c1Sc1ccc(Cl)cc1	none (no result: D2 ag-1, D2 PAM-2, D2 antag)
CC1(c2ccccc2)NC(=O)N(CC(=O)Nc2ccc(S(=O)(=O)Nc3ncccn3)cc2)C1=O (stereo unspecified)	D2 ag-2 53, D2 antag 50 | D3 ag inactive | D2 ag-3 inactive
COc1ccc(S(=O)(=O)N2CCC(N3CCN(c4ccccc4OC)CC3)CC2)cc1	D2 ag-2 37 | D3 ag inactive | D2 ag-3 inactive
Cc1cc(/C=N/n2cnnc2)c(C)n1-c1ccc(C(=O)O)cc1	none
O=C1CC(C(=O)Nc2ccccc2)N=C(N2CCOCC2)N1 (stereo unspecified)	none
COc1cc(C#Cc2c(-c3ccccc3OC)oc3ccccc23)cc(OC)c1	none | D3 ag inactive | D2 ag-3 inactive
Cc1cc(C)c2c(=O)n(CC(=O)NCCCN3CCN(c4ccccc4F)CC3)sc2n1	D2 ag-2 83, D2 antag 53 | D3 ag inactive | D2 ag-3 inactive
CC(C)(C)c1ccc(NC(=O)CSc2n[nH]c(=O)n2-c2cccnc2)cc1	none
Cc1ccc(NC(=O)CSc2nnc(-c3cc4occc4n3C)n2-c2ccccc2C)c(C)c1	none (no result: D2 ag-1, D2 PAM-2, D2 antag)
O=C(CN1CCc2ccccc2C1)Nc1cc(S(=O)(=O)N2CCOCC2)ccc1N1CCCC1	D2 ag-2 76.3, D2 antag 83.2 | D3 ag inactive | D2 ag-3 inactive
Cc1c(C(=O)O)sc2nc(/C=C/c3cccc(F)c3)[nH]c(=O)c12	none
CCOc1ccc(N(CC(=O)NCCOc2ccc(C)cc2)S(=O)(=O)c2ccccc2)cc1	none
CSCCC(NC(=O)c1ccccc1)C(=O)NCc1ccc(S(N)(=O)=O)cc1 (stereo unspecified)	D2 antag 31
Cc1ccccc1-c1nn2c(=O)cc(CN3CCN(C(=O)c4ccc(C(C)(C)C)cc4)CC3)nc2s1	none (no result: D2 ag-1, D2 PAM-2, D2 antag)
Cc1nn(-c2ccc(C(=O)N3CCN(S(=O)(=O)c4ccccc4C(F)(F)F)CC3)cc2)c(C)c1Cl	D2 ag-1 inconclusive, D2 ag-2 74.3, D2 antag 56.3 | D3 ag 0.794µM | D2 ag-3 31.6µM
N/C(=N/OC(=O)c1cccc([N+](=O)[O-])c1)c1cccc([N+](=O)[O-])c1	D2 ag-1 inconclusive, D2 PAM-2 inconclusive
COc1ccc(N2CCN(S(=O)(=O)c3c(C)nc4scc(C)n4c3=O)CC2)cc1	none
OCC1CCCCN1C(=S)NCc1ccco1 (stereo unspecified)	D2 PAM-2 inconclusive
